Measured values published in PubChem BioAssay (NCI).
About 83,000 compounds went through this panel and 20% of them were active in at least one assay; those are over-represented in the sample as a whole.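 Testing used 96-well plates and a 48-hour single-concentration exposure. Example: -40 means 40% of the starting cells died.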 A number with no mark means an inactive call. Calls of active or inactive are those of the source. How the source made its calls: active means growth percent below 10; inactive means the rest.

test system: OVCAR-8 ovarian; experiment: NCI-60 one-dose screen, 48 h (100 = growth as untreated, 0 = no growth, -100 = all killed); settings: 10 µM unless noted

In order of falling growth:
1. CCOC(=O)C(=O)C(C(=O)OCC)c1ccccc1 (stereo not given)  120%
2. COc1ccc(\C=N/N=C(N)/C(N)=N\N=C/c2ccc(OC)cc2)cc1  117%
3. O=C(NNC(=O)c1ccc(NC(=O)c2ccccn2)cc1)Nc1ccc([N+](=O)[O-])cc1  104%
4. CCCc1c(OC(=O)c2ccccc2)nc2[nH]c(=O)sc2c1C  102%
5. CC1=NC2=Nn3c(c4cnn(-c5ccccc5)c4n/c3=N\N)NN2C(c2ccccc2)=C1  101%
6. Nc1n[nH]c2cccc(C#Cc3cccc(NC(=O)c4cc(F)cc(C(F)(F)F)c4)c3)c12  94.2%
7. COc1ccc(-c2nc3cc(C(=O)NCc4ccccc4)ccc3n2C2CCCCC2)cc1  93%
8. Cc1ccc(/C=C2\COc3ccc(O)cc3C2=O)cc1  91.7%
9. CCOC(=O)c1cc(C)n(-c2ccc(C(=O)O)cc2)c1C  87.6%
10. CS(=O)(=O)Nc1cncc(-c2ccc3ncnc(Nc4cncc(Cl)c4)c3c2)c1  87.1%
11. O=S(=O)(NCCNc1nccc(-c2c(-c3ccc(F)c(O)c3)nc3occn23)n1)c1ccc(Cl)cc1  86%
12. COc1cc2c(c(OC)c1OC)CCC(c1cccc(NC(=O)c3ccc(Br)cc3)c1)O2 (stereo not given)  85.3%
13. Cc1c(-c2ccc(O)cc2)n(Cc2ccc(OCCN3CCCCCC3)cc2)c2ccc(O)cc12  84.7%
14. Cc1cc(S(=O)(=O)/N=C(\N)n2nc(C)c(C)c2C)c(SCc2ccccc2)cc1Cl  72.8%
15. N#Cc1nc(-c2ccc(F)cc2)oc1S(=O)(=O)N1CCOCC1  63.1%
16. COC(CC(F)F)c1cn(S(=O)(=O)c2ccc(C)cc2)c2ccccc12 (stereo not given)  58.5%
17. C=CCn1c(SCC(=O)Nc2ccc(C(=O)/C=C/c3ccc(Cl)cc3)cc2)nnc1-c1ccc(Br)cc1  57.6%
18. NC(=O)CSc1oc(-c2ccccc2)nc1S(=O)(=O)c1ccc(Br)cc1  49.4%
19. CS(=O)(=O)c1ccc(-c2cnn3ccc(-c4cccc(S(=O)(=O)C5CC5)c4)nc23)cc1  43.7%
20. O=C1NC(=O)C(Cc2ccc(OCc3ccc(-c4ccc(Cl)cc4Cl)cc3)cc2)S1 (stereo not given)  42.6%
21. CC(C)(Sc1cc(C(C)(C)C)c(OC(=O)CCCC(=O)O)c(C(C)(C)C)c1)Sc1cc(C(C)(C)C)c(OC(=O)CCCC(=O)O)c(C(C)(C)C)c1  36%
22. CC(C)c1ccc(Cc2cnc(NC(=O)c3cc(Br)cs3)s2)cc1  35.5%
23. O=C(Nc1ccc(Oc2cccc(F)c2)c(Cl)c1)c1cccnc1  34.6%
24. NC(=O)c1cccc(-n2ccc3cc(NC(=O)c4ccc(N5CCOCC5)c(C(F)(F)F)c4)ccc32)n1  31.9%
25. Cc1cn(-c2cc(NC(=O)c3cccc(C#Cc4cccc5[nH]nc(N)c45)c3)cc(C(F)(F)F)c2)cn1  28.5%
26. COc1ccc(CNc2c3ccccc3nc3ccccc23)cc1  27.7%
27. Cc1nc2sc(C(=O)Nc3cccc(Br)c3)c(N)c2cc1C(O)c1ccccc1 (stereo not given)  20.8%
28. Cn1cc(-c2nonc2-c2cn(C)c3ccccc23)c2ccccc21  17.4%
29. Cc1ccc(C[P+](c2ccccc2)(c2ccccc2)c2ccccc2)cc1  15.6%
30. COc1cc(-c2nccc3[nH]c(-c4ccc5cc[nH]c5c4)nc23)cc(OC)c1OC  12.4%
31. CC1=C2[C@@H](CC1)[C@]1(C)O[C@@](C(C)C)(C[C@H]1OC(=O)[C@H](C)O)[C@H]2OC(=O)/C=C/c1ccccc1  10.2%

In the case of `N#CSc1c[nH]c2cccc(/C=C/C(=O)/C=C(/C=C/c3cccc4[nH]cc(SC#N)c34)OB(F)F)c12`, the growth is reported as -26.1% (active).
With `CN(C)CC(C)(C)C(=O)/C=C/c1ccccc1` the growth was -47.1% [25 µM] (active).
For `Oc1c(I)cc(I)cc1CNCCN(Cc1ccccn1)Cc1ccccn1`, the growth was -19.7% (active).
For `C=CC[Se]C(=O)Cc1c(C)n(C(=O)c2ccc(Cl)cc2)c2ccc(OC)cc12`, the growth was -38.1% (active).
For `CCC(=C(c1ccc(OCCN2CCCCC2)cc1)c1ccc(OCCN2CCCCC2)cc1)c1ccc(Cl)cc1`, the growth was -75.4% (active).
For `COc1cc2nc3cc([N+](=O)[O-])ccc3c(NCCNCC(C)O)c2cc1OC` (stereo not given), the growth was -8.18% (active).
With `CCCCCN1C(=O)/C(=c2\sc3n(c2=O)C2C(NN=3)N(CC)C(=O)N2CC)c2ccccc21` (stereo not given) the growth was -53.2% (active).
`CC/C=C\C[C@H](O)C/C=C1/C(=O)C=C[C@@H]1C/C=C\CCCC(=O)N(C)C` was tested, and the growth was 2.8% (active).
With `Cc1ccc(-c2nc([P+](c3ccccc3)(c3ccccc3)c3ccccc3)c(S(=O)(=O)c3ccc(C)cc3)o2)cc1` the growth was 8.26% (active).
